The results in this text go back to PubChem BioAssay (NCI).

Compounds without any hit were thinned out: in the full panel of roughly 83,000, 20% have a hit.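 The test compound was applied at a single concentration to cells in 96-well plates for 48 hours, and percent growth was recorded.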 Calls of active or inactive are those of the source. How the source made its calls: active means growth percent below 10; inactive means the rest.

This assay relates to NCI-H522 lung. The experiment in a line: NCI-60 one-dose screen, 48 h (100 = growth as untreated, 0 = no growth, -100 = all killed). The settings on record: 10 µM unless noted.
Take `COc1ccc(-c2cc(NC(=O)Nc3ccc4ncsc4c3)no2)cc1`: the growth is 88.3% (inactive).

For the compound `O=[N+]([O-])c1ccccc1/C=N\NC(=S)N/N=C/c1ccccc1[N+](=O)[O-]`, the growth is 23.2% (inactive).

In the case of `O=C1c2cc3c(cc2-c2c1c1ccc(F)cc1c(=O)n2C[C@H](O)[C@H](O)[C@H](O)CO)OCO3`, the growth is -24.6% (active).

With `Cc1ccc2c(C(C[N+](=O)[O-])c3ccccc3F)c(-c3ccccc3)[nH]c2c1` (stereo not drawn), the growth was -17.2% (active).

Take `COc1ccc(CCNc2nc(SC)nc(-c3cccc([N+](=O)[O-])c3)c2C#N)cc1OC`: the growth is 66.7% (inactive).

Regarding `O=C(CCN1C(=O)/C(=C/c2ccc(Cl)cc2)SC1=S)NCCCN1CCOCC1`, the growth was 88.9% (inactive).

Take `Cc1nn(-c2cc(=O)[nH]c3ccc(Cl)cc23)c(N)c1C#N`: the growth is 93.3% (inactive).

For the compound `COC[C@H](C)n1c(C2CCOCC2)nc2cnc3cc(-c4c(C)noc4C)c(OC)cc3c21`, the growth is 34.4% (inactive).

Consider `COc1cc(C(=O)Oc2ccccc2OC(=O)c2cc(OC)c(OC)c(OC)c2)cc(OC)c1OC`, for which the growth is 89.6% (inactive).

As to `COc1ccc(/C=C\c2cc(OC)c(OC)c(OC)c2)cc1OCC(=O)Nc1ccc2nc(C)sc2c1`, the growth is -2.14% (active).

Turning to `COc1cc2c(cc1O)CC[C@@H]1[C@@H]2CC[C@]2(C)[C@@H](OCCCN(C)C)CC[C@@H]12`, the growth was -90.8% (active).

With `CC(=O)Oc1ccc(Cl)cc1CN(C(C)=O)C1CCCCC1`, the growth was 88.2% (inactive).

Consider `O=C(/C=C/c1cccc([N+](=O)[O-])c1)c1ccc(O)c(CN2CCN(c3cc4c(cc3F)c(=O)c(C(=O)O)cn4C3CC3)CC2)c1`, for which the growth is 16.3% (inactive).

Regarding `O=C1c2cc3c(cc2-c2c1c1ccc(Cl)cc1c(=O)n2CCCN1CCOCC1)OCO3`, the growth was 53.5% (inactive).

Regarding `COc1ccc(-n2nc(C)c3c(Oc4ccc(NC(=O)Nc5c(Cl)cccc5Cl)cc4)ncnc32)cc1`, the growth is 93.6% (inactive).

Regarding `CCOc1cc2c(cc1OCC)C(c1cc(OC)c(O)cc1Cl)NCC2` (stereo not drawn), the growth was 102% (inactive).

`COC(=O)c1ccc(NC(=O)c2ccc(-c3cccc([N+](=O)[O-])c3)o2)cc1`: the growth is 94.2% (inactive).

Turning to `COc1ccc(-c2cc(-c3ccc(Nc4ccnc5cc(Cl)ccc45)cc3)nc(N3CCOCC3)n2)cc1`, the growth was 48% (inactive).

With `O=C(COc1cccc(/C=C2\CSc3ccccc3C2=O)c1)Nc1nccs1`, the growth was -60.3% (active).

Turning to `N#C/C(=C\c1ccc(-c2ccc(Cl)c(Cl)c2)o1)c1nc(-c2ccco2)cs1`, the growth is 89.3% (inactive).

Consider `CN(C)c1ccc(N=Nc2ccc(Br)cn2)c(O)c1`, for which the growth is 14.4% (inactive).

In the case of `C#CCOc1ccc2ncnc(Nc3cccc(CNC(=O)CCl)c3)c2c1`, the growth is -47.7% [8.25 µM] (active).

Turning to `Cn1cc(-c2nonc2-c2c[nH]c3ccccc23)c2cccnc21`, the growth is 18.4% (inactive).

Regarding `O=CNc1ccc2c(c1)Cc1cccc(NC=O)c1-2`, the growth was 82.2% (inactive).

In the case of `Cn1c(O)c(N=NC(=O)c2cc(-c3ccccc3)on2)c2ccccc21`, the growth is 89.9% (inactive).

`CC1=C/C(=C(\c2ccc(N(C)C)cc2)c2ccc([N+](C)(C)C)cc2)C=CC1=[N+](C)C`: the growth was 97.2% (inactive).

`COc1cc2c(cc1-c1c(C)noc1C)ncc1nc(C3CCCC3)n([C@H](C)COC(F)F)c12`: the growth is 22.6% (inactive).

`Clc1ccc2c(NCCNc3nc(N4CCCCC4)nc4ccccc34)ccnc2c1`: the growth was -21.8% (active).

Regarding `COc1ccc2[nH]cc(-c3noc(C(=O)c4cn(C)c5ccc(F)cc45)n3)c2c1`, the growth is 92.8% (inactive).

`O=c1cc(CSc2nnc(-c3ccc(F)cc3)o2)c2ccc3ccccc3c2o1`: the growth is 83.8% (inactive).

For the compound `O=C1Nc2ccc(Br)cc2C12Oc1ccccc1C1CC(c3ccc(F)cc3)=NN12` (stereo not drawn), the growth was 81% (inactive).

For the compound `FC(F)(F)c1ccc(-c2cn3nc(-c4c[nH]c5ccc(Br)cc45)sc3n2)cc1`, the growth was 91.6% (inactive).

As for `COc1cc(/C=C/c2cc(/C=C/c3ccc(O)c(OC)c3)n(-c3c(Cl)cccc3Cl)c(=O)n2)ccc1O`, the growth was 9.89% (active).

Turning to `C=CCSSc1ncnc2c1ncn2C1OC(CO)C(O)C1O` (stereo not drawn), the growth is 11.3% (inactive).

Regarding `O=Nc1c(O)c(Cl)cc2ccccc12`, the growth was 50.1% (inactive).

As to `Cc1cc2nc3[nH]c4ccccc4c3nc2cc1C`, the growth was 94% (inactive).

Turning to `COc1cc(-c2nn(C)nc2-c2cc3ccccc3s2)cc(OC)c1OC`, the growth is 0.184% (active).

Regarding `CC(=O)OCCC/C(=C/c1cc2ccccc2c2ccccc12)[N+](=O)[O-]`, the growth was -59.9% (active).
